# Screening data from PubChem.
# JMJD2A Tudor inh: qHTS Assay for Inhibitors of JMJD2A-Tudor Domain; AlphaScreen JMJD2A-Tudor / H3K4me3 peptide binding; AID 504339, 2011; Lysine-specific demethylase 4A (Homo sapiens), O75164; Potency, µM (top dose mostly 114 µM), hits mostly inhibitors; 390,000 compounds, 4.4% hits; further: nearly all actives have a fitted effect of over 50% in size
# Target sequence (O75164 whole entry, looked up, the tested form may be a part): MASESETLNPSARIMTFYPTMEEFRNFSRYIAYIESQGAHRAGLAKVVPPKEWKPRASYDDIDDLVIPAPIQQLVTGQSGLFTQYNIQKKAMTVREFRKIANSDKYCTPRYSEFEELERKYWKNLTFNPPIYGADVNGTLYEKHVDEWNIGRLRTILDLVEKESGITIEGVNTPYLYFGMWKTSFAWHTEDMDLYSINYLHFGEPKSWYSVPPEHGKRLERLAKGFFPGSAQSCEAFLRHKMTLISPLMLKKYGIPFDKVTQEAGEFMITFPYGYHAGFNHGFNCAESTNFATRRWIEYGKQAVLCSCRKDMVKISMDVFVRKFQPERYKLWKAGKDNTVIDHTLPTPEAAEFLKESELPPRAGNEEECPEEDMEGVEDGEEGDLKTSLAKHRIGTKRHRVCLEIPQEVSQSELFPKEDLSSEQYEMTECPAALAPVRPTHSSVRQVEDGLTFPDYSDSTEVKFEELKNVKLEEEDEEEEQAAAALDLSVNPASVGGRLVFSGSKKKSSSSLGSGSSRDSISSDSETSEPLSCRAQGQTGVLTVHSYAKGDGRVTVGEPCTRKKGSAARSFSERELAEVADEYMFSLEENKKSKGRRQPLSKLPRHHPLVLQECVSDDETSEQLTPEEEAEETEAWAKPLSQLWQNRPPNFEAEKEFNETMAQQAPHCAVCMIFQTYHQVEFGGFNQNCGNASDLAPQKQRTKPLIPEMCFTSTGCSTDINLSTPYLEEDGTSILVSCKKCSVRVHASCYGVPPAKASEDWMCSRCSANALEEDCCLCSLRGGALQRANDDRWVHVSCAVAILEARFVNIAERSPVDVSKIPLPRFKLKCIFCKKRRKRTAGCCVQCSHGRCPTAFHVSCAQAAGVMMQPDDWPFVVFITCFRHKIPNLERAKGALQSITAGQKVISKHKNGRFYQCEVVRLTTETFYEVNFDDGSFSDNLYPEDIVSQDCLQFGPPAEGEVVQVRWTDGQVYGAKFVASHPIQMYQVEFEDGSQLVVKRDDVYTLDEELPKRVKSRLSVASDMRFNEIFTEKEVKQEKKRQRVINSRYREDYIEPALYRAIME
# L3MBTL1 block: qHTS Assay for the Inhibitors of L3MBTL1; Lethal(3)malignant brain tumor-like protein 1 (Homo sapiens), Q9Y468; AlphaScreen L3MBTL1–H3K9me1 peptide binding; Potency, µM (series often up to 57.1 µM), hits mostly inhibitors; 230,000 compounds, 0.66% hits; further: nearly all actives have a fitted effect of over 60% in size
#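 L3MBTL1 50 nM + b-AHA-H3(1-15)K9me1 75 nM, 30 min RT; compound added, 30 min RT; streptavidin donor/Ni-chelate acceptor beads 10 ug/mL each final, 30 min RT dark; AlphaScreen read.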
# BAZ2B block: qHTS Assay for Inhibitors of BAZ2B | AlphaScreen BAZ2B-H3K14Ac peptide displacement | Potency, µM (series often up to 114 µM), actives largely listed as inhibitors | 360,000 compounds, 4.4% hits; further: nearly all actives have a fitted effect of over 60% in size
#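 Multi-concentration screen (max 110 uM) measuring displacement of acetylated histone H3 peptide from BAZ2B by AlphaScreen, using 50 nM protein, 50 nM peptide and 10 ug/mL streptavidin donor plus Ni-chelate acceptor beads.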
# KDM4E inh: qHTS Assay for Inhibitors of Human Jumonji Domain Containing 2E (JMJD2E); Lysine-specific demethylase 4E (Homo sapiens), B2RXH2; JMJD2E catalytic domain, FDH-coupled NADH fluorescence (FDH is formaldehyde dehydrogenase); Potency, µM (titrated, usually from 57.1 µM), usual class: inhibitors; 230,000 compounds, 1.6% hits; AID 2147, 2009; active means well fitted inhibition curve with a large enough effect, not every such curve was filed as active; inconclusive means small, poorly fitted or top-dose-only effect, or another doubt; inactive means no such curve, though single readings can be large or run the other way; further: nearly all actives have a fitted effect of over 50% in size
# PI5P4K alpha inh: qHTS for Inhibitors of phosphatidylinositol 5-phosphate 4-kinase (PI5P4K) | Phosphatidylinositol 5-phosphate 4-kinase type-2 alpha (Homo sapiens), P48426 | PI5P4Kalpha enzyme, ADP-Glo luminescence, 60 min; stronger effect = lower value | max response, % | 330,000 compounds, 1.2% hits | AID 652105, 2013; active means max response of -50% or lower; inconclusive means between -30% and -50%; inactive means -30% or higher; further: value at the top dose of about 77 µM
#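 Compounds were pin-transferred onto PI5P4Kalpha and substrate in HEPES pH 7.4 buffer with EGTA, CHAPS and 5% DMSO. ATP (5 microM final) started the reaction, which ran 60 minutes at room temperature before ADP-Glo detection.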
# HP1b binding inh: HTS for Inhibitors of HP1-beta Chromodomain Interactions with Methylated Histone Tails | Potency, µM (titrated, usually from 114 µM), hits mostly inhibitors | AlphaScreen HP1-beta / biotin-H3K9me3 peptide binding | 390,000 compounds, 0.56% hits | Chromobox protein homolog 1 (Homo sapiens), P83916; further: nearly all actives have a fitted effect of over 70% in size
#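 Compound inhibition of the preformed complex between 50 nM HP1-beta and 50 nM biotinylated H3K9me3 peptide was read by AlphaScreen. Buffer was PBS pH 7.4 with 0.01% Tween-20. Incubations ran 30 min at room temperature, with 10 ug/mL donor/acceptor beads.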
# ADP-Glo counter: qHTS for Inhibitors of PI5P4K: ADP-Glo counter assay; ADP-Glo detection counter-screen, luciferase luminescence, no enzyme; shares compounds with PI5P4K alpha inh; Potency, µM (titrated, usually from 76.9 µM), actives largely listed as inhibitors; 1,100 tested, under 10 active
# A number is an active result; . = inactive; ? = inconclusive; / = no result given; [ ] = remark or other dose. Compounds with a hit are over-represented: about 5.7% of the library has one in this group of screens. Unless noted, the call rests on the fitted dose curve; in most records, active means well fitted curve in the direction sought with a large enough effect; inconclusive means small, poorly fitted or top-dose-only effect, or another doubt; inactive means no such curve, though single readings can be large; an effect the other way counts as inactive or inconclusive.
SMILES,JMJD2A Tudor inh,L3MBTL1 block,BAZ2B block,KDM4E inh,PI5P4K alpha inh,HP1b binding inh,ADP-Glo counter
Cc1cc(NC(=O)c2cc(S(=O)(=O)N3CCCCC3)ccc2C)no1,.,.,/,/,-54,.,.
COc1ccc(CC(=O)NCC(=O)NC(Cc2ccccc2)C(=O)O)cc1 (centres undefined),.,/,.,/,-65.4,.,.
COc1ccc(S(=O)(=O)NCC(c2ccc(N(C)C)cc2)N2CCCC2)cc1F (centres undefined),.,/,.,/,/,.,/
COc1cccc(OCCOc2ccccc2[N+](=O)[O-])c1,.,/,/,/,.,.,/
O=C(CSc1nc2c(oc3ccccc32)c(=O)n1Cc1ccco1)Nc1ccccc1Cl,.,/,.,/,/,.,/
CC(=O)Nc1cccc2ccc(O)cc12,.,/,/,/,-62,.,.
N#Cc1nc(COc2ccc(-c3ccccc3)cc2)oc1N1CCC(C(N)=O)CC1,.,/,/,/,/,.,/
O=C(CCS(=O)(=O)c1ccc(Br)cc1)NCc1ccc(F)cc1,.,/,39.8µM,/,?,.,.
COCCNC(=O)C(c1ccc(Cl)cc1)N(Cc1ccco1)C(=O)CCC(=O)Nc1ccccn1 (centres undefined),.,/,.,/,-53.1,.,.
CC(C)[C@H](NC(=O)c1ccccc1)C(=O)OCC(=O)N1CCCc2ccccc21,.,.,.,.,.,.,/
Cc1ccccc1NC(=O)CSc1nc2[nH]c(=O)cc(O)c2s1,.,.,.,/,-62,.,.
O=C(OCc1ccco1)c1ccc(S(=O)(=O)N2CCCCC2)cc1,79.4µM,?,50.1µM,.,-52.2,.,.
OC(CN1CCNCC1)Cn1c2ccc(Br)cc2c2cc(Br)ccc21 (centres undefined),/,/,/,.,/,/,/
COc1ccc(C(=O)NCCSc2ccccc2)cc1OC,11µM,.[11.4 µM],.,.,-87,.,.
C=CCn1c(SCC(=O)c2c(N)n(C)c(=O)n(C)c2=O)nnc1-c1ccoc1C,.,.,/,/,.,.,/
O=C(CSc1ncc2c(n1)-c1cc(Cl)ccc1N(Cc1ccccc1)S2(=O)=O)NCCc1ccccc1,.,/,.,/,/,.,/
COc1cccc(N2CCN(C(=O)c3cc4c(=O)n(Cc5ccco5)ccc4nc3C)CC2)c1,.,/,?,/,/,.,/
CCc1nc(N2CCCCC2)c2oc3ccccc3c2n1,.,/,.,.,/,.,/
CC(=O)N1CCN(c2ccc(NC(=O)c3ccco3)cc2)CC1,.,/,.,/,.,.,/
Cc1nn(-c2nc3ccccc3[nH]2)c(=O)c2ccccc12,.,.,.,.,-60.1,.,?
Cc1cccc(Cn2c(SCc3ccc(C(=O)NCc4ccccc4)cc3)nc3cccnc32)c1,.,/,.,/,/,.,/
FC(F)(F)C1=Nc2cccc3cccc(c23)N1,?,2.51µM,?,/,-82.4,.,.
O=C(Nc1nc(-c2ccc(Cl)cc2)cs1)C1=COCCO1,.,.,.,/,.,.,/
Cc1ccc(N=c2oc3cc(O)ccc3cc2C(N)=O)cc1,.,.,.,.,-52,.,.
O=C(O)c1ccc(Cl)c(S(=O)(=O)Nc2ccc3[nH]c(=O)[nH]c3c2)c1,.,?,?,?,-65,.,.
SMILES,JMJD2A Tudor inh,L3MBTL1 block,BAZ2B block,KDM4E inh,PI5P4K alpha inh,HP1b binding inh,ADP-Glo counter
CCOC(=O)c1cnc2cc(C)ccn2c1=O,.,.,.,?,.,.,.
O=C1NC(c2cccs2)Nc2ccccc21 (centres undefined),?,/,.,?,-58,.,.
CCC(=O)c1ccc(OCC(=O)N2CCN(S(=O)(=O)c3ccc(Cl)s3)CC2)cc1,.,?,.,/,-54,.,.
O=C(C[n+]1ccccc1)Nc1ccccc1[N+](=O)[O-],.,.,.,/,.,.,/
COC(=O)c1ccccc1S(=O)(=O)NNC(=O)c1ccccc1-n1cccc1,.,/,.,/,.,.,/
CCCCc1nnc(NC(=O)CC(=O)Nc2ccccc2C(=O)O)s1,.,/,.,?,-61,.,.
Cc1ccc(C)c(S(=O)(=O)Nc2ccc3oc(C)c(C(=O)O)c3c2)c1,50µM,/,50µM,/,-95,50µM,.
CSc1nc(NCc2ccco2)c2sc3nc(C(C)C)c4c(c3c2n1)CC(C)(C)OC4,.,.,.,?,.,.,/
Clc1ccc2nc(CN3CCCCC3)cn2c1,.,.,.,.,/,.,/
O=C(C1=C(O)C(=O)N(Cc2ccco2)C1c1cccs1)c1cccs1 (centres undefined),.,.,?,.,.,.,/
COc1ccc(-c2cn3c(n2)sc2cc(C(=O)Nc4c(C)cccc4C)ccc23)cc1,.,/,?,/,/,.,/
COc1ccc2nc(C)cc(SCC(=O)NNC(=O)COc3ccccc3)c2c1,.,.,.,.,.,.,/
COc1cccc(CNC(=O)CN2C(=O)CSc3c2c(C)nn3-c2ccccc2)c1,.,/,.,/,/,.,/
COc1cc(NS(=O)(=O)c2c(C(=O)N3CCCCC3)c(C)n(C)c2C)cc(OC)c1OC,.,/,.,/,/,.,/
COc1ccc(OC)c(CCNC(=O)c2c(C)nn(-c3ccc(F)cc3)c2-n2cccc2)c1,.,/,?,/,/,.,/
Cc1c(C(=O)N2CCCC2)oc2ccc(Br)cc12,.,/,.,/,-61,.,.
CCc1ccc(CNC(=O)CN2C(=O)c3cccnc3Oc3ccc(Cl)cc32)cc1,.,/,.,/,/,.,/
O=c1[nH]c2ccccc2n2c(C(F)(F)F)nnc12,.,/,.,/,.,.,/
COc1ccc(CCNC(=O)c2cc(-c3ccco3)nc3ccccc23)cc1,45µM,/,/,/,-61,?,.
CCCCC1Cc2[nH][nH]c(=O)c2C(c2ccc(F)cc2)O1 (centres undefined),/,/,/,/,-51,/,.
S=C1NCN(Cc2ccco2)CN1,.,.,.,.,.,.,/
